# Measurements from PubChem BioAssay AID1159580 (chemical genetic matrix, 2015).
# The whole screen tested about 5,500 compounds, of which about 2,000 (36%) were called active. Inconclusive results (about 18%) are left out. The list shows a part of the results. A number with no mark means an inactive call. Rule as the data show it: active = normalized growth mostly below about 0.91 (no sharp cut-off); inconclusive = no clear call, values can overlap the other calls; inactive = mostly above about 0.92.
# Assay: chemical genetic growth profiling, strain panel (AID 1159580);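 also: tested at 20 µM; growth read once vehicle control cultures reached saturation at 30 °C; 1 = growth at the plate median or of vehicle wells; lower values mean less growth of the strain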
# Conditions: growth OD
smiles,measurement,setting,value
COc1ccc(-c2coc3c(O)c(OC)ccc3c2=O)cc1,normalized growth,"S. cerevisiae deletion strains, locus YKL009W, strain mrt4, hits give low values",0.865 (active)
same,normalized growth,"S. cerevisiae deletion strains, locus YKL068W, hits give low values",0.94 (active)
same,normalized growth,"S. cerevisiae deletion strains, locus YKL085W, strain MDH1 (second series), hits give low values",0.935
same,normalized growth,"S. cerevisiae deletion strains, locus YKL085W, strain MDH1, hits give low values",0.935
same,normalized growth,"S. cerevisiae deletion strains, locus YKL160W, strain elf1, hits give low values",0.869 (active)
same,normalized growth,"S. cerevisiae deletion strains, locus YKL190W, strain CNB1, hits give low values",0.932
same,normalized growth,"S. cerevisiae deletion strains, locus YKR001C, strain vps1, hits give low values",0.82 (active)
same,normalized growth,"S. cerevisiae deletion strains, locus YKR026C, strain gcn3, hits give low values",0.967
same,normalized growth,"S. cerevisiae deletion strains, locus YKR091W, strain srl3, hits give low values",0.961
same,normalized growth,"S. cerevisiae deletion strains, locus YLL001W, strain dnm1, hits give low values",0.914
same,normalized growth,"S. cerevisiae deletion strains, locus YLL026W, hits give low values",0.966
same,normalized growth,"S. cerevisiae deletion strains, locus YLL041C, strain sdh2, hits give low values",0.956
same,normalized growth,"S. cerevisiae deletion strains, locus YLR027C, strain aat2, hits give low values",0.964
same,normalized growth,"S. cerevisiae deletion strains, locus YLR039C, strain RIC1, hits give low values",0.491 (active)
same,normalized growth,"S. cerevisiae deletion strains, locus YLR058C, strain SHM2, hits give low values",0.9
same,normalized growth,"S. cerevisiae deletion strains, locus YLR102C, strain apc9, hits give low values",0.941
same,normalized growth,"S. cerevisiae deletion strains, locus YLR113W, strain HOG1, hits give low values",0.994
same,normalized growth,"S. cerevisiae deletion strains, locus YLR221C, strain rsa3, hits give low values",0.957
same,normalized growth,"S. cerevisiae deletion strains, locus YLR258W, strain gsy2, hits give low values",0.925
same,normalized growth,"S. cerevisiae deletion strains, locus YLR262C, strain YPT6 (second series), hits give low values",0.736 (active)
same,normalized growth,"S. cerevisiae deletion strains, locus YLR268W, strain sec22, hits give low values",0.766 (active)
same,normalized growth,"S. cerevisiae deletion strains, locus YLR320W, strain mms22, hits give low values",0.827 (active)
same,normalized growth,"S. cerevisiae deletion strains, locus YLR330W, strain CHS5, hits give low values",0.838 (active)
same,normalized growth,"S. cerevisiae deletion strains, locus YLR342W, strain FKS1 (second series), hits give low values",0.843
same,normalized growth,"S. cerevisiae deletion strains, locus YLR342W, strain FKS1, hits give low values",0.963
same,normalized growth,"S. cerevisiae deletion strains, locus YLR357W, strain rsc2, hits give low values",0.899
same,normalized growth,"S. cerevisiae deletion strains, locus YLR370C, strain arc18, hits give low values",0.974
same,normalized growth,"S. cerevisiae deletion strains, locus YLR371W, strain rom2, hits give low values",0.922
same,normalized growth,"S. cerevisiae deletion strains, locus YLR384C, strain iki3, hits give low values",0.989
same,normalized growth,"S. cerevisiae deletion strains, locus YLR418C, strain cdc73, hits give low values",0.722 (active)
same,normalized growth,"S. cerevisiae deletion strains, locus YML016C, strain PPZ1, hits give low values",0.925
same,normalized growth,"S. cerevisiae deletion strains, locus YML032C, strain rad52, hits give low values",0.862 (active)
same,normalized growth,"S. cerevisiae deletion strains, locus YML120C, strain ndi1, hits give low values",0.893 (active)
same,normalized growth,"S. cerevisiae deletion strains, locus YML124C, strain tub3, hits give low values",0.937
same,normalized growth,"S. cerevisiae deletion strains, locus YMR058W, strain fet3, hits give low values",0.952
same,normalized growth,"S. cerevisiae deletion strains, locus YMR078C, strain ctf18, hits give low values",0.864 (active)
same,normalized growth,"S. cerevisiae deletion strains, locus YMR125W, strain sto1, hits give low values",0.964
same,normalized growth,"S. cerevisiae deletion strains, locus YMR129W, hits give low values",0.969
same,normalized growth,"S. cerevisiae deletion strains, locus YMR205C, strain PFK2, hits give low values",0.824 (active)
same,normalized growth,"S. cerevisiae deletion strains, locus YMR223W, strain ubp8, hits give low values",0.881 (active)
same,normalized growth,"S. cerevisiae deletion strains, locus YMR231W, strain pep5, hits give low values",0.987
same,normalized growth,"S. cerevisiae deletion strains, locus YMR307W, strain GAS1, hits give low values",0.58 (active)
same,normalized growth,"S. cerevisiae deletion strains, locus YNL067W, strain RPL9B, hits give low values",0.959
same,normalized growth,"S. cerevisiae deletion strains, locus YNL071W, strain lat1, hits give low values",0.571 (active)
same,normalized growth,"S. cerevisiae deletion strains, locus YNL128W, strain TEP1, hits give low values",0.889
same,normalized growth,"S. cerevisiae deletion strains, locus YNL183C, strain NPR1, hits give low values",0.952
same,normalized growth,"S. cerevisiae deletion strains, locus YNL209W, strain ssb2, hits give low values",0.948
same,normalized growth,"S. cerevisiae deletion strains, locus YNL233W, strain BNI4, hits give low values",0.879
same,normalized growth,"S. cerevisiae deletion strains, locus YNL248C, strain rpa49, hits give low values",0.965
same,normalized growth,"S. cerevisiae deletion strains, locus YNL250W, strain rad50, hits give low values",0.928
same,normalized growth,"S. cerevisiae deletion strains, locus YNL271C, strain bni1, hits give low values",0.941
same,normalized growth,"S. cerevisiae deletion strains, locus YNL298W, strain CLA4, hits give low values",0.904 (active)
same,normalized growth,"S. cerevisiae deletion strains, locus YNL307C, strain MCK1, hits give low values",0.595 (active)
same,normalized growth,"S. cerevisiae deletion strains, locus YNL322C, strain KRE1 (second series), hits give low values",0.839 (active)
same,normalized growth,"S. cerevisiae deletion strains, locus YNL322C, strain KRE1, hits give low values",0.939
same,normalized growth,"S. cerevisiae deletion strains, locus YNR049C, strain mso1, hits give low values",0.995
same,normalized growth,"S. cerevisiae deletion strains, locus YNR052C, strain pop2, hits give low values",0.925
same,normalized growth,"S. cerevisiae deletion strains, locus YOL012C, strain htz1",0.727
same,normalized growth,"S. cerevisiae deletion strains, locus YOL147C, strain pex11, hits give low values",0.836 (active)
same,normalized growth,"S. cerevisiae deletion strains, locus YOR001W, strain rrp6, hits give low values",0.974
same,normalized growth,"S. cerevisiae deletion strains, locus YOR061W, strain CKA2, hits give low values",0.912
same,normalized growth,"S. cerevisiae deletion strains, locus YOR069W, strain VPS5, hits give low values",0.941
same,normalized growth,"S. cerevisiae deletion strains, locus YOR070C, strain gyp1, hits give low values",0.994
same,normalized growth,"S. cerevisiae deletion strains, locus YOR080W, strain dia2, hits give low values",0.992
same,normalized growth,"S. cerevisiae deletion strains, locus YOR083W, strain WHI5, hits give low values",0.902
same,normalized growth,"S. cerevisiae deletion strains, locus YOR106W, strain vam3, hits give low values",0.882
same,normalized growth,"S. cerevisiae deletion strains, locus YOR136W, strain idh2, hits give low values",0.927
same,normalized growth,"S. cerevisiae deletion strains, locus YOR144C, strain elg1, hits give low values",0.894 (active)
same,normalized growth,"S. cerevisiae deletion strains, locus YOR184W, strain ser1, hits give low values",0.708 (active)
same,normalized growth,"S. cerevisiae deletion strains, locus YOR231W, strain MKK1, hits give low values",1.02
same,normalized growth,"S. cerevisiae deletion strains, locus YOR265W, strain rbl2, hits give low values",0.984
same,normalized growth,"S. cerevisiae deletion strains, locus YOR270C, strain vph1, hits give low values",0.888
same,normalized growth,"S. cerevisiae deletion strains, locus YOR290C, strain snf2, hits give low values",0.807 (active)
same,normalized growth,"S. cerevisiae deletion strains, locus YOR316C, strain cot1, hits give low values",0.943
same,normalized growth,"S. cerevisiae deletion strains, locus YPL051W, strain arl3, hits give low values",0.87 (active)
same,normalized growth,"S. cerevisiae deletion strains, locus YPL078C, strain atp4, hits give low values",0.836 (active)
same,normalized growth,"S. cerevisiae deletion strains, locus YPL106C, strain sse1, hits give low values",0.903
same,normalized growth,"S. cerevisiae deletion strains, locus YPL240C, strain hsp82, hits give low values",0.946
same,normalized growth,"S. cerevisiae deletion strains, locus YPL256C, strain CLN2, hits give low values",0.989
same,normalized growth,"S. cerevisiae deletion strains, locus YPR119W, strain clb2, hits give low values",0.928 (active)
same,normalized growth,"S. cerevisiae deletion strains, locus YPR141C, strain kar3, hits give low values",0.932
same,normalized growth,"S. cerevisiae deletion strains, locus YPR163C, strain tif3, hits give low values",0.694 (active)
same,normalized growth,"S. cerevisiae deletion strains, locus YPR167C, strain met16, hits give low values",0.926
same,normalized growth,"S. cerevisiae deletion strains, strain wtn01, hits give low values",0.846 (active)
same,normalized growth,"S. cerevisiae strains, strain wild type, hits give low values",0.83 (active)
